{"source": "the supplement of paper PMC8728848", "binders": {"B1": {"name": "ClecSol-Fc (Cryptosporidium parvum) (protein)", "chain": "CPEGWISNGEKTRCFKLVTFDRPRTFSHGFKACNDLGGTEVETRRRNGSKETNEYPVTLASVYKLSDEEAIRRTLVEQGDIHKTANGCFVGLRKYAFFRYPPGWYWIDSGSPVSVRDSEINWTSSYNASWLLRFKFPFEKCGFFDIGGLGRRPCWLIDSELSCAVCGTVAYDSGGLNPNKYSELIKQTDEIISKEPKLDLPGYNNLNCTDAWENNLSVGLCQNVSNILDSAWSSYQSSLNFPSINFNWKEDSTNEGGDQVYHNSYLDLPRYKQKKTFYWDQDPGTIPALSDEMKLIGLSAQPTYHPLDRSSSGSFESDSTESGRANEERNDTLEEMIYKQSSDSIEDILVPVTKPIFSDYSSIGRNSGVEEVYSSNVSTISSKGVVFPNTTTSSDNDFTKNNPANSSKHTSTSTTTNTTTTTTRTTTTTTTTTTTTTTTTTTTTETTTTKKSTTATKNTTTT"}}, "test_in_all_cases": "glycan array binding signal (z-score within array); higher = stronger binding", "conditions_in_all_cases": "glycan notation: IUPAC condensed, linker removed", "key": {"[1]": {"target": "Fuc(a1-2)Gal(b1-3)GalNAc(a1-3)[Fuc(a1-2)]Gal(b1-4)GlcNAc", "method_in_brief": "(§1)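 Arrays were curated from the Consortium for Functional Glycomics database, 3228 in total, and kept only where the protein sequence was available. Binding is expressed as a within-array Z-score. This score was averaged across arrays of the same protein sequence at different concentrations or buffers and across linkers, and negative values can be read as non-binding.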"}, "[2]": {"target": "Fuc(a1-2)Gal(b1-3)GalNAc(b1-3)Gal(a1-4)Gal(b1-4)Glc", "method_in_brief": "as §1"}, "[3]": {"target": "Fuc(a1-2)Gal(b1-3)GlcNAc(b1-3)[Neu5Ac(a2-6)Gal(b1-4)GlcNAc(b1-6)]Gal(b1-4)Glc", "method_in_brief": "as §1"}, "[4]": {"target": "Fuc(a1-2)Gal(b1-4)GlcNAc(b1-3)Gal(b1-4)GlcNAc(b1-2)Man(a1-3)[Fuc(a1-2)Gal(b1-4)GlcNAc(b1-3)Gal(b1-4)GlcNAc(b1-2)Man(a1-6)]Man(b1-4)GlcNAc(b1-4)GlcNAc", "method_in_brief": "as §1"}, "[5]": {"target": "Fuc(a1-2)Gal(b1-4)GlcNAc(b1-6)GalNAc", "method_in_brief": "as §1"}, "[6]": {"target": "Fuc(a1-2)[Gal(a1-3)]Gal(b1-4)GlcNAc(b1-3)GalNAc", "method_in_brief": "as §1"}, "[7]": {"target": "Fuc(a1-2)[Gal(a1-3)]Gal(b1-4)GlcNAc(b1-3)[Fuc(a1-2)[Gal(a1-3)]Gal(b1-4)GlcNAc(b1-6)]GalNAc", "method_in_brief": "as §1"}, "[8]": {"target": "Fuc(a1-2)[GalNAc(a1-3)]Gal(b1-3)GlcNAc(b1-2)Man(a1-3)[Fuc(a1-2)[GalNAc(a1-3)]Gal(b1-3)GlcNAc(b1-2)Man(a1-6)]Man(b1-4)GlcNAc(b1-4)[Fuc(a1-6)]GlcNAc", "method_in_brief": "as §1"}, "[9]": {"target": "Fuc(a1-2)[GalNAc(a1-3)]Gal(b1-4)GlcNAc(b1-3)GalNAc", "method_in_brief": "as §1"}, "[10]": {"target": "Fuc(a1-2)[GalNAc(a1-3)]Gal(b1-4)[Fuc(a1-3)]GlcNAc", "method_in_brief": "as §1"}, "[11]": {"target": "Fuc(a1-3)[Gal(b1-4)]GlcNAc(b1-2)Man(a1-3)[Fuc(a1-3)[Gal(b1-4)]GlcNAc(b1-2)Man(a1-6)]Man(b1-4)GlcNAc(b1-4)[Fuc(a1-6)]GlcNAc", "method_in_brief": "as §1"}, "[12]": {"target": "Fuc(a1-3)[Gal(b1-4)]GlcNAc(b1-6)[Gal(b1-3)GlcNAc(b1-3)]Gal(b1-4)Glc", "method_in_brief": "as §1"}, "[13]": {"target": "Fuc(a1-3)[GalNAc(b1-4)]GlcNAc6S", "method_in_brief": "as §1"}, "[14]": {"target": "Gal(b1-3)[Fuc(a1-4)]GlcNAc(b1-2)Man", "method_in_brief": "as §1"}, "[15]": {"target": "Gal(b1-3)[Neu5Ac(a2-6)]GalNAc", "method_in_brief": "as §1"}, "[16]": {"target": "Gal(b1-3)[Neu5Ac(b2-6)]GalNAc", "method_in_brief": "as §1"}, "[17]": {"target": "Gal(b1-4)GlcNAc(b1-2)Man(a1-3)[GlcNAc(b1-4)][Gal(b1-4)GlcNAc(b1-2)Man(a1-6)]Man(b1-4)GlcNAc(b1-4)GlcNAc", "method_in_brief": "as §1"}, "[18]": {"target": "Gal(b1-4)GlcNAc(b1-2)[Gal(b1-4)GlcNAc(b1-6)]Man(a1-6)[Gal(b1-4)GlcNAc(b1-2)Man(a1-3)]Man(b1-4)GlcNAc(b1-4)[Fuc(a1-6)]GlcNAc", "method_in_brief": "as §1"}, "[19]": {"target": "Gal(b1-4)GlcNAc(b1-3)Gal(b1-4)GlcNAc(b1-2)[Gal(b1-4)GlcNAc(b1-3)Gal(b1-4)GlcNAc(b1-6)]Man(a1-6)[Gal(b1-4)GlcNAc(b1-3)Gal(b1-4)GlcNAc(b1-2)Man(a1-3)]Man(b1-4)GlcNAc(b1-4)GlcNAc", "method_in_brief": "as §1"}, "[20]": {"target": "Gal(b1-4)GlcNAc(b1-3)Gal(b1-4)GlcNAc(b1-3)Gal(b1-4)GlcNAc(b1-3)Gal(b1-4)GlcNAc(b1-3)Gal(b1-4)GlcNAc(b1-3)Gal(b1-4)GlcNAc(b1-2)Man(a1-3)[Gal(b1-4)GlcNAc(b1-3)Gal(b1-4)GlcNAc(b1-3)Gal(b1-4)GlcNAc(b1-3)Gal(b1-4)GlcNAc(b1-3)Gal(b1-4)GlcNAc(b1-3)Gal(b1-4)GlcNAc(b1-2)Man(a1-6)]Man(b1-4)GlcNAc(b1-4)GlcNAc", "method_in_brief": "as §1"}, "[21]": {"target": "Gal(b1-4)GlcNAc(b1-3)Gal(b1-4)GlcNAc(b1-3)[Gal(b1-4)GlcNAc(b1-3)Gal(b1-4)GlcNAc(b1-6)]GalNAc", "method_in_brief": "as §1"}, "[22]": {"target": "Gal(b1-4)GlcNAc(b1-3)Gal(b1-4)[Fuc(a1-3)]GlcNAc(b1-3)Gal(b1-4)[Fuc(a1-3)]GlcNAc", "method_in_brief": "as §1"}, "[23]": {"target": "Gal(b1-4)GlcNAc(b1-3)[GlcNAc(b1-6)]Gal(b1-4)GlcNAc", "method_in_brief": "as §1"}, "Gal3S(b1-3)GalNAc": {"target": "Gal3S(b1-3)GalNAc", "method_in_brief": "as §1"}}, "note": "Shown is part of a subset that was picked to be rich in the strongest signals.", "data": [{"binder": "B1", "values": [{"measurement": "glycan array binding signal (z-score)", "setting": "[1]", "value": 0.031}, {"measurement": "glycan array binding signal (z-score)", "setting": "[2]", "value": -0.029}, {"measurement": "glycan array binding signal (z-score)", "setting": "[3]", "value": -0.161}, {"measurement": "glycan array binding signal (z-score)", "setting": "[4]", "value": -0.154}, {"measurement": "glycan array binding signal (z-score)", "setting": "[5]", "value": 0.51}, {"measurement": "glycan array binding signal (z-score)", "setting": "[6]", "value": 0.003}, {"measurement": "glycan array binding signal (z-score)", "setting": "[7]", "value": 0.705}, {"measurement": "glycan array binding signal (z-score)", "setting": "[8]", "value": -0.242}, {"measurement": "glycan array binding signal (z-score)", "setting": "[9]", "value": -0.169}, {"measurement": "glycan array binding signal (z-score)", "setting": "[10]", "value": -0.281}, {"measurement": "glycan array binding signal (z-score)", "setting": "[11]", "value": 0.593}, {"measurement": "glycan array binding signal (z-score)", "setting": "[12]", "value": 0.068}, {"measurement": "glycan array binding signal (z-score)", "setting": "[13]", "value": -0.242}, {"measurement": "glycan array binding signal (z-score)", "setting": "[14]", "value": -0.208}, {"measurement": "glycan array binding signal (z-score)", "setting": "[15]", "value": -0.235}, {"measurement": "glycan array binding signal (z-score)", "setting": "[16]", "value": -0.149}, {"measurement": "glycan array binding signal (z-score)", "setting": "[17]", "value": -0.166}, {"measurement": "glycan array binding signal (z-score)", "setting": "[18]", "value": -0.266}, {"measurement": "glycan array binding signal (z-score)", "setting": "[19]", "value": 0.543}, {"measurement": "glycan array binding signal (z-score)", "setting": "[20]", "value": -0.15}, {"measurement": "glycan array binding signal (z-score)", "setting": "[21]", "value": -0.114}, {"measurement": "glycan array binding signal (z-score)", "setting": "[22]", "value": -0.22}, {"measurement": "glycan array binding signal (z-score)", "setting": "[23]", "value": -0.01}, {"measurement": "glycan array binding signal (z-score)", "setting": "Gal3S(b1-3)GalNAc", "value": -0.101}]}]}
